Activity calls are given as the source filed them. Cut-off read from the data, not from the text of the source: active = fold change permeability below about 0.7 or above about 1.3; inactive = in between.
Assay: modulators of brain endothelial barrier permeability, primary screen, cell-based, FITC-avidin fluorescence, HTS (AID 1963498); note: test concentration not given here
Conditions: actives lie on both sides

Structure (SMILES)	fold change permeability
O=C(c1ccc(Br)cc1)N1CC2C3CCC(O3)C2C1 (stereo unspecified)	1.2 (inactive)
Cc1cc(C(C)(C)C)cc(C)c1CC1=NCCN1	2 (active)
NC(CCCP(=O)(O)O)C(=O)O (stereo unspecified)	0.9 (inactive)
CC(/C=C1\SC(=S)N(CC(=O)O)C1=O)=C\c1ccccc1	1 (inactive)
CC(=O)N[C@H](C(=O)O)C(C)(C)SN=O	0.9 (inactive)
COc1ccc(Cl)cc1C(=O)NCCc1ccc(S(=O)(=O)NC(=O)NC2CCCCC2)cc1	0.7 (active)
CCOC(=O)C1=C(C)NC(C)=C(C(=O)OC)C1c1cccc([N+](=O)[O-])c1 (stereo unspecified)	0.8 (inactive)
CN(C)c1nc(N)c(C(=O)N=C(N)N)nc1Cl	1 (inactive)
O=C(O)c1cc(=O)cc(C(=O)O)[nH]1	0.8 (inactive)
O=C1NC(=O)/C(=C/c2ccc(-c3ccc(F)cc3O)o2)S1	1 (inactive)
CCCCCCCCCCCCCCCCCCOP(=O)([O-])OC1CC[N+](C)(C)CC1	0.9 (inactive)
CCCCCCCCCCCC(=O)c1c(O)c(C(=O)CCCCCCCCCCC)c(O)c(C2CC(c3ccc(O)cc3)Oc3cc(O)ccc32)c1O (stereo unspecified)	1.4 (active)
Nc1nc(N)c2nc(CNc3ccc(C(=O)N[C@@H](CCC(=O)O)C(=O)O)cc3)cnc2n1	0.9 (inactive)
Cc1nc(Nc2cnn(C3CCNCC3)c2)nc2c1N(C)C(=O)c1cc3ccccc3cc1N2C	1 (inactive)
NCCCC(=O)O	0.8 (inactive)
C=C(Cc1ccccc1Cl)C(=O)OCC	1 (inactive)
CCN(CC)Cc1ccc(C(=O)N(CCc2ccccc2OC)[C@@H]2CCNC2)cc1	0.9 (inactive)
NC1C=CC=C(C(=O)O)C1 (stereo unspecified)	0.9 (inactive)
O=C(c1ccc(F)cc1)C1CCN(CCn2c(=O)[nH]c3ccccc3c2=O)CC1	1.2 (inactive)
O=c1[nH]cnc2[nH]ncc12	1 (inactive)
CC(=O)OCC1=C(C(=O)O)N2C(=O)[C@@H](NC(=O)Cc3cccs3)[C@H]2SC1	0.8 (inactive)
c1ccc2c(c1)CCCC2C1=NCCN1 (stereo unspecified)	0.7 (active)
Nc1ncnc2c1nc(Sc1ccc(Cl)cc1)n2C1OC2COP(=O)(O)O[C@@H]2[C@@H]1O (stereo partly specified)	0.9 (inactive)
Nc1nc(Nc2ccccc2)nc2c1ncn2[C@@H]1O[C@H](CO)[C@@H](O)[C@H]1O	0.8 (inactive)
O=C1N/C(=N/S(=O)(=O)c2cccc3ccccc23)S/C1=C\c1ccc(Br)cc1	1.3 (active)
CC(CN(C)C)CN1c2ccccc2CCc2ccccc21 (stereo unspecified)	1.4 (active)
